Data as given in the supplement of paper PMC10849652.
Targets with a hit are over-represented here; the source holds about 7,900 in all. About 0.6% of all pairs of compound and target were hits. Unmarked numbers belong to inactive results.

Key:
Experiment in all cases: log2 fold change, soluble protein after heating vs DMSO (PISA); higher = thermal stabilisation; K562 cells, 10 uM, 30 min; active = over 0.2 and 3.5 SD of the protein, either way, in both replicates (recomputed)
saracatinib = compound: CN1CCN(CCOc2cc(OC3CCOCC3)c3c(Nc4c(Cl)ccc5c4OCO5)ncnc3c2)CC1 [saracatinib]
Summary of the method: (§1)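 For each measurement, 10 μM compound was applied for 30 min to K562 cells at 2×10^6 cells/mL. Aliquots were heated for 3 min across 48°C-58°C, pooled, and extracted in PBS with 0.5% NP-40 at 4°C; the supernatant after 21,000xg for 90 min was soluble protein. This was quantified by TMTpro 16plex LC-MS/MS with channel sums equalised, and thermal stability was reported relative to control samples from duplicates, on a log2 fold-change scale.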

sotrastaurin = compound: CN1CCN(c2nc(C3=C(c4c[nH]c5ccccc45)C(=O)NC3=O)c3ccccc3n2)CC1 [sotrastaurin]
Summary of the method: as §1

alvocidib = compound: CN1CC[C@H](c2c(O)cc(O)c3c(=O)cc(-c4ccccc4Cl)oc23)[C@H](O)C1 [alvocidib]
Summary of the method: as §1

Tubastatin A = compound: CN1CCc2c(c3ccccc3n2Cc2ccc(C(=O)NO)cc2)C1 [Tubastatin A]
Summary of the method: as §1

[1] = compound: CNC(=O)C1=CC=CC=C1NC2=NC(=NC=C2Cl)NC3=C(C=C(C=C3)N4CCOCC4)OC
Summary of the method: as §1

defactinib = compound: CNC(=O)c1ccc(Nc2ncc(C(F)(F)F)c(NCc3nccnc3N(C)S(C)(=O)=O)n2)cc1 [defactinib]
Summary of the method: as §1

rucaparib = compound: CNCc1ccc(-c2[nH]c3cc(F)cc4c3c2CCNC4=O)cc1 [rucaparib]
Summary of the method: as §1

[2] = compound: CNc1nc(-c2ccc3c(N)n[nH]c3c2)cc(N2C[C@@H](C(=O)NC3CCCCC3)CC[C@H]2C)n1
Summary of the method: as §1

encorafenib = compound: COC(=O)N[C@@H](C)CNc1nccc(-c2cn(C(C)C)nc2-c2cc(Cl)cc(NS(C)(=O)=O)c2F)n1 [encorafenib]
Summary of the method: as §1

[3] = compound: COC(=O)[C@H](CCSC)NC(=O)C1=C(C=C(C=C1)NC[C@H](CS)N)C2=CC=CC=C2
Summary of the method: as §1

[4] = compound: COC1=CC=C(C=C1)CN2C=CC3=C2C=C(C=C3)C(=O)NO
Summary of the method: as §1

filanesib = compound: CON(C)C(=O)N1N=C(c2cc(F)ccc2F)S[C@@]1(CCCN)c1ccccc1 [filanesib]
Summary of the method: as §1

zotarolimus = compound: CO[C@H]1C[C@@H]2CC[C@@H](C)[C@@](O)(O2)C(=O)C(=O)N2CCCC[C@H]2C(=O)O[C@H]([C@H](C)C[C@@H]2CC[C@H](n3cnnn3)[C@H](OC)C2)CC(=O)[C@H](C)/C=C(\C)[C@@H](O)[C@@H](OC)C(=O)[C@H](C)C[C@H](C)/C=C/C=C/C=C/1C [zotarolimus]
Summary of the method: as §1

idasanutlin = compound: COc1cc(C(=O)O)ccc1NC(=O)[C@@H]1N[C@@H](CC(C)(C)C)[C@](C#N)(c2ccc(Cl)cc2F)[C@H]1c1cccc(Cl)c1F [idasanutlin]
Summary of the method: as §1

alisertib = compound: COc1cc(Nc2ncc3c(n2)-c2ccc(Cl)cc2C(c2c(F)cccc2OC)=NC3)ccc1C(=O)O [alisertib]
Summary of the method: as §1

[5] = compound: COc1cc2nc(-c3cc(F)ccc3O)nc(N[C@@H]3CNC[C@H]3C(C)(C)O)c2cc1OC
Summary of the method: as §1

gefitinib = compound: COc1cc2ncnc(Nc3ccc(F)c(Cl)c3)c2cc1OCCCN1CCOCC1 [gefitinib]
Summary of the method: as §1

[6] = compound: COc1cccc2cc(-c3nc([C@H]4CC[C@H](C(=O)O)CC4)n4ncnc(N)c34)[nH]c12
Summary of the method: as §1

lapatinib = compound: CS(=O)(=O)CCNCc1ccc(-c2ccc3ncnc(Nc4ccc(OCc5cccc(F)c5)c(Cl)c4)c3c2)o1 [lapatinib]
Summary of the method: as §1

pictilisib = compound: CS(=O)(=O)N1CCN(Cc2cc3nc(-c4cccc5[nH]ncc45)nc(N4CCOCC4)c3s2)CC1 [pictilisib]
Summary of the method: as §1

Sequence of UniProt Q6UWB1 (Q6UWB1 whole entry, looked up): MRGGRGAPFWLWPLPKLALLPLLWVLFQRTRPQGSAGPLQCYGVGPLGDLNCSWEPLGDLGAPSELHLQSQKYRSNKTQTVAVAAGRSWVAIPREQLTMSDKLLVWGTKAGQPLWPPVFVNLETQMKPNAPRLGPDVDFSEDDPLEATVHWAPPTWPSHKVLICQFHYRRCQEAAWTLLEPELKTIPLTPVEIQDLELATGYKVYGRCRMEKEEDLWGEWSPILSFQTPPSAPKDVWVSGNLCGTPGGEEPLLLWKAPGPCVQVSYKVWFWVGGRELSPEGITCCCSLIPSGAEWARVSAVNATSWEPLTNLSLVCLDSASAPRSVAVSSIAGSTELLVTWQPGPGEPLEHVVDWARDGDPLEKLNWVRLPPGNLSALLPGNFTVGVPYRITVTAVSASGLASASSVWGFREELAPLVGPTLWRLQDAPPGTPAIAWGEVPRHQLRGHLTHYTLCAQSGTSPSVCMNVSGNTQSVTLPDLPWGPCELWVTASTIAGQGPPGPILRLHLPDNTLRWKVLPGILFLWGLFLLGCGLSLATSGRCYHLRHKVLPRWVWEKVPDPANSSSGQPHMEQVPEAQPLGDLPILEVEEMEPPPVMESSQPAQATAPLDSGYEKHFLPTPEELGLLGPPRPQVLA
Sequence of UniProt O94822 (O94822 whole entry, looked up): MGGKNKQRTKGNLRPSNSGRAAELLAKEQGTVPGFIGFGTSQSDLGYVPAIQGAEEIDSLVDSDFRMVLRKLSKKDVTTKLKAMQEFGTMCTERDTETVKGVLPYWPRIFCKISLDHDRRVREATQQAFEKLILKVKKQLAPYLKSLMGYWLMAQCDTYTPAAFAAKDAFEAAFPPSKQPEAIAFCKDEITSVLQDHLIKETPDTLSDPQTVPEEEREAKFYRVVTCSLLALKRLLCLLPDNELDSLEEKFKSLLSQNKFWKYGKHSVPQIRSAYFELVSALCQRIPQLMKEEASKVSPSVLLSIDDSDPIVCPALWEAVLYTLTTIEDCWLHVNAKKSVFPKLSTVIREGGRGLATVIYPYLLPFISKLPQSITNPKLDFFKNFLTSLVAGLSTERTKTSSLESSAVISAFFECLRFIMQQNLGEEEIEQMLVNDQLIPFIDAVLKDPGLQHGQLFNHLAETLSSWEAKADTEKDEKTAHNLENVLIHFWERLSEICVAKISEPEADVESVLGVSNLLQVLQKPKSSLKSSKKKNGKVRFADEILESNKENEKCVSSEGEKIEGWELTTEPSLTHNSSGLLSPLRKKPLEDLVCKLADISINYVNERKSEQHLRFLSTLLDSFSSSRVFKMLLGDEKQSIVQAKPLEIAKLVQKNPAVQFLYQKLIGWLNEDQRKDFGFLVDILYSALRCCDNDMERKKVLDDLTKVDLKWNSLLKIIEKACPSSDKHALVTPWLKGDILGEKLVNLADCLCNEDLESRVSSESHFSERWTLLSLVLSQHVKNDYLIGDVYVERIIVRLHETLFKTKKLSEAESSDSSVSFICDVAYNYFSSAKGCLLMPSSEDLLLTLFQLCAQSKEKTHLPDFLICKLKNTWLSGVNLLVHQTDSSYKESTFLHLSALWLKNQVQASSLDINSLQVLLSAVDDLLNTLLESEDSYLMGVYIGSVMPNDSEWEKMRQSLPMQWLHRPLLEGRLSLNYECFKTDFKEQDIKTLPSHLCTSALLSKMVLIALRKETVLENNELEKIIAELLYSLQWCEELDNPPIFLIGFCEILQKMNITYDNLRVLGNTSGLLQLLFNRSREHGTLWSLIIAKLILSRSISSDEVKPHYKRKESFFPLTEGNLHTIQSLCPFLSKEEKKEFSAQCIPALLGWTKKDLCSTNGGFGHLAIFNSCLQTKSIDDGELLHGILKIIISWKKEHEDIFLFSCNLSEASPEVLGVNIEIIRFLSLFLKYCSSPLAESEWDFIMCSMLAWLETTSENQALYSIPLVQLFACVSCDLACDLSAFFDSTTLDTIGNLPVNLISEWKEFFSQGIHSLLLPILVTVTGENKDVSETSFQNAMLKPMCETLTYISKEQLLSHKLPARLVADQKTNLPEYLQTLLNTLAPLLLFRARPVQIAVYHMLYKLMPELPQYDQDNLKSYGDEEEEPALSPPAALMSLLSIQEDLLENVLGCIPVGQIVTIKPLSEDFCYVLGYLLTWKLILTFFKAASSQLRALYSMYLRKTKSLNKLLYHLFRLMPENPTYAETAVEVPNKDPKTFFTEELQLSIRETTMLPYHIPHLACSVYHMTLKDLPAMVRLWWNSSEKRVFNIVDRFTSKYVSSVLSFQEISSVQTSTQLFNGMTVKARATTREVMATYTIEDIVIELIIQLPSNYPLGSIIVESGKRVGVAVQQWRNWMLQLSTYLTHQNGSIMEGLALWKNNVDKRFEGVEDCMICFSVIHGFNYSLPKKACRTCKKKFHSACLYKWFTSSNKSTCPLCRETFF
Sequence of UniProt Q16891 (Q16891 whole entry, looked up): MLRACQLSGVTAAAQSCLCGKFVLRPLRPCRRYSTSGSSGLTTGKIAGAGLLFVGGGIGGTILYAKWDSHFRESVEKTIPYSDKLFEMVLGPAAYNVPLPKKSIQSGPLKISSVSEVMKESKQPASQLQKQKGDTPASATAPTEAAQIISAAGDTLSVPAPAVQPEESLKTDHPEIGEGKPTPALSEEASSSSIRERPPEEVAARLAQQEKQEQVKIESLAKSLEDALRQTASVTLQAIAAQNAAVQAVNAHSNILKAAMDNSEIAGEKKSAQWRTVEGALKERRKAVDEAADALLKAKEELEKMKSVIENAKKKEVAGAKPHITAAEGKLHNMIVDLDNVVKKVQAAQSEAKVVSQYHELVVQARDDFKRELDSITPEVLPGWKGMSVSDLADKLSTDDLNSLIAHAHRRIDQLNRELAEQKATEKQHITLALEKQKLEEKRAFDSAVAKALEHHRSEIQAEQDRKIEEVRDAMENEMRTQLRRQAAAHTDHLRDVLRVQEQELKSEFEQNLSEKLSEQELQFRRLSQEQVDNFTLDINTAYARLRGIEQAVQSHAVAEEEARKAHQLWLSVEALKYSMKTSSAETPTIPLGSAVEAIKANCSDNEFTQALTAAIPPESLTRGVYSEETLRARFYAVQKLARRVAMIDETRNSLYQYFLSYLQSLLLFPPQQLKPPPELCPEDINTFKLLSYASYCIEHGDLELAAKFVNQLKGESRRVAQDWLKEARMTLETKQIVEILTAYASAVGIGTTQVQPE
Sequence of UniProt Q6N075 (Q6N075 whole entry, looked up): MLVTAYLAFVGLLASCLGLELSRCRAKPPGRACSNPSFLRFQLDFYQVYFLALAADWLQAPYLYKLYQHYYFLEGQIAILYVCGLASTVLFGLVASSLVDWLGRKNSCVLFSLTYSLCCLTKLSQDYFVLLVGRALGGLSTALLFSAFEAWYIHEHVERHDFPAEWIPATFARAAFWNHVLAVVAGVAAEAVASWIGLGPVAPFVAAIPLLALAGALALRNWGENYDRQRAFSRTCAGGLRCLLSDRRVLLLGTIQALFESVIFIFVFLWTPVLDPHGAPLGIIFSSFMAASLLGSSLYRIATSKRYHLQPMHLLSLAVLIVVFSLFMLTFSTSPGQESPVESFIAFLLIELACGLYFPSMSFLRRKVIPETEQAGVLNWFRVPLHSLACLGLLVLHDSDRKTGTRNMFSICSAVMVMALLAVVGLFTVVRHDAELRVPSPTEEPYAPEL
Sequence of UniProt P43362 (P43362 whole entry, looked up): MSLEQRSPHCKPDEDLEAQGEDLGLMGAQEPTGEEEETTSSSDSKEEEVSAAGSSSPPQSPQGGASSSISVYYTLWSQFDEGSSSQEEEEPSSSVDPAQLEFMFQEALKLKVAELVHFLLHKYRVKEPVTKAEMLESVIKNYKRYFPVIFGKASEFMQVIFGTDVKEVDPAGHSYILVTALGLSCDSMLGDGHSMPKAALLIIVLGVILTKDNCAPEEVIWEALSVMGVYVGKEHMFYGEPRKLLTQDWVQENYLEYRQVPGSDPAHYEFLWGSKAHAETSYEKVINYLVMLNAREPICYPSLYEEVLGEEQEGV
Sequence of UniProt Q71SY5 (Q71SY5 whole entry, looked up): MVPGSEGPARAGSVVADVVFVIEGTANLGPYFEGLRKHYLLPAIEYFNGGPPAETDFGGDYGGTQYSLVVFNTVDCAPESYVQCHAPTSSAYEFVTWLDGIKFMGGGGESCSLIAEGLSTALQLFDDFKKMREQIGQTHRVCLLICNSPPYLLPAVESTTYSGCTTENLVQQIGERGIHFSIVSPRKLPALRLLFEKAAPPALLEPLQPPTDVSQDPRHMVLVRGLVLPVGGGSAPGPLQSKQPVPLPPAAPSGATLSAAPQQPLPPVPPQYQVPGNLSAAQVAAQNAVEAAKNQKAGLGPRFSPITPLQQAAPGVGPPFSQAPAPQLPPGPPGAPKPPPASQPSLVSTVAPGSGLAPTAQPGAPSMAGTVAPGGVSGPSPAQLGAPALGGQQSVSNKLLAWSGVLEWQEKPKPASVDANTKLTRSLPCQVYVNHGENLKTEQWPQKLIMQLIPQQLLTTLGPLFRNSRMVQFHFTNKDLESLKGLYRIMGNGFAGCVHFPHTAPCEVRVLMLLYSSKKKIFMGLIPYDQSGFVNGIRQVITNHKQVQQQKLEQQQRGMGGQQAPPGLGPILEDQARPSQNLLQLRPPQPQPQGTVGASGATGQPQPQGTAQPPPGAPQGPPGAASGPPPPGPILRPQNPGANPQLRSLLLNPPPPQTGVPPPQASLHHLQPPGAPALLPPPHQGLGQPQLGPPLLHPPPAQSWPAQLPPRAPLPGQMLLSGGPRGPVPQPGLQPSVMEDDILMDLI
Sequence of UniProt O95568 (O95568 whole entry, looked up): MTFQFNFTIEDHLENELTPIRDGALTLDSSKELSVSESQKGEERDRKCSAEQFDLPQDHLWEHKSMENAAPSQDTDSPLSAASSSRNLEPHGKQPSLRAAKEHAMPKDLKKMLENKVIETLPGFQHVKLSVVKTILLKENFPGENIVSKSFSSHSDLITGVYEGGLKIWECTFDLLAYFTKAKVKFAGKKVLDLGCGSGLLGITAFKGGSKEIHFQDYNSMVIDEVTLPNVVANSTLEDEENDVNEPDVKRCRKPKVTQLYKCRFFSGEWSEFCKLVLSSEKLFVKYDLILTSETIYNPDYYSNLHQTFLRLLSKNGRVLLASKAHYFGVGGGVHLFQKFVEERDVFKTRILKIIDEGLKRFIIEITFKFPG

Row | Target | log2 fold change (saracatinib) | log2 fold change (sotrastaurin) | log2 fold change (alvocidib) | log2 fold change (Tubastatin A) | log2 fold change [1] | log2 fold change (defactinib) | log2 fold change (rucaparib) | log2 fold change [2] | log2 fold change (encorafenib) | log2 fold change [3] | log2 fold change [4] | log2 fold change (filanesib) | log2 fold change (zotarolimus) | log2 fold change (idasanutlin) | log2 fold change (alisertib) | log2 fold change [5] | log2 fold change (gefitinib) | log2 fold change [6] | log2 fold change (lapatinib) | log2 fold change (pictilisib)
1 | LMNB1 (UniProt P20700) | 0.029 | -0.11 | -0.173 | -0.016 | 0.007 | -0.166 | -0.035 | -0.095 | 0.016 | 0.032 | -0.034 | 0.131 | 0.053 | 0.14 | -0.075 | -0.09 | -0.002 | 0.064 | 0.087 | 0.005
2 | KIF1B isoform 4 (UniProt O60333) | -0.033 | -0.014 | -0.018 | 0.025 | 0.016 | -0.004 | -0.006 | -0.097 | 0.023 | -0.016 | 0.008 | -0.128 | 0.024 | -0.006 | -0.044 | -0.014 | -0.004 | -0.04 | 0.013 | 0.037
3 | MED17 (UniProt Q9NVC6) | -0.063 | -0.145 | -0.009 | 0.009 | -0.049 | -0.021 | 0.109 | 0.031 | -0.081 | 0.055 | 0.004 | 0.019 | -0.052 | 0.166 | -0.08 | 0.044 | 0.016 | -0.018 | -0.063 | 0.089
4 | MAGEA9 (UniProt P43362) | 0.041 | -0.037 | -0.346 | -0.038 | -0.001 | -0.175 | -0.153 | 0.015 | 0.039 | -0.082 | -0.246 | 0.003 | 0.015 | 0.087 | 0.057 | 0.024 | 0.034 | 0.033 | -0.018 | -0.018
5 | IMMT isoform 2 (UniProt Q16891) | -0.069 | -0.036 | -0.071 | -0.076 | 0.131 | 0.029 | 0.023 | -0.111 | 0.017 | 0.067 | 0.006 | -0.101 | -0.045 | 0.04 | -0.088 | -0.25 | -0.006 | 0.017 | -0.151 | -0.238
6 | KSR1 (UniProt Q8IVT5) | -0.229 | -0.149 | -0.135 | 0.054 | -0.061 | -0.073 | -0.044 | 0.038 | 0.081 | 0.012 | 0.015 | 0.033 | 0.016 | 0.034 | 0.123 | -0.329 | -0.028 | 0.126 | 0.087 | 0.176
7 | IL27RA (UniProt Q6UWB1) | 0.062 | 0.014 | -0.025 | 0.063 | 0.056 | -0.097 | -0.03 | 0.065 | -0.023 | 0 | -0.02 | 0.065 | -0.11 | 0.113 | -0.29 | 0.047 | -0.169 | 0.207 | 0.043 | –
8 | LTN1 isoform 3 (UniProt O94822) | -0.016 | -0.114 | -0.042 | 0.196 | 0.01 | -0.114 | 0.158 | -0.012 | 0.047 | -0.057 | 0 | -0.009 | 0.039 | -0.136 | 0.01 | 0.04 | -0.04 | -0.108 | -0.029 | -0.157
9 | LPCAT3 (UniProt Q6P1A2) | -0.048 | -0.14 | -0.002 | 0 | 0.093 | 0 | -0.074 | 0.138 | -0.026 | -0.021 | -0.067 | -0.352 (active) | -0.065 | -0.086 | -0.055 | -0.117 | -0.024 | -0.017 | 0.172 | -0.011
10 | MFSD5 isoform 2 (UniProt Q6N075) | 0.058 | 0.122 | 0.029 | -0.093 | 0.069 | 0.039 | 0.058 | -0.065 | -0.022 | 0.012 | 0.037 | 0.018 | -0.149 | -0.058 | 0.011 | -0.026 | 0.039 | 0.12 | 0.045 | 0.062
11 | METTL18 (UniProt O95568) | 0.024 | 0.066 | -0.056 | -0.037 | -0.042 | -0.021 | -0.041 | -0.031 | 0.108 | -0.176 | -0.364 (active) | 0.009 | 0.033 | -0.022 | 0.006 | 0.075 | -0.033 | 0.057 | 0.069 | 0.026
12 | MFF (UniProt Q9GZY8) | 0.003 | -0.027 | -0.06 | 0.012 | -0.127 | -0.025 | -0.059 | -0.078 | 0.015 | 0.092 | 0.038 | 0.075 | -0.022 | 0.053 | 0.024 | -0.141 | 0.012 | 0.128 | -0.061 | 0.103
13 | KTN1 (UniProt Q86UP2) | 0.001 | -0.07 | 0.109 | 0.032 | -0.12 | 0.109 | 0.155 | -0.079 | 0.137 | -0.053 | 0.023 | 0.146 | 0.034 | 0.004 | 0.032 | -0.001 | -0.08 | -0.116 | -0.038 | -0.086
14 | IMMP1L (UniProt Q96LU5) | -0.041 | -0.005 | 0.039 | -0.024 | -0.01 | 0.011 | -0.039 | -0.102 | -0.037 | -0.027 | -0.041 | -0.067 | -0.034 | -0.067 | -0.252 (active) | 0.005 | -0.022 | 0.016 | -0.062 | –
15 | MED25 isoform 3 (UniProt Q71SY5) | -0.079 | 0.031 | -0.102 | -0.042 | -0.014 | -0.045 | 0.104 | 0.036 | 0.083 | -0.111 | -0.015 | -0.018 | 0.136 | 0.004 | 0.048 | -0.01 | 0.093 | -0.285 | -0.03 | 0.103
16 | MFN2 (UniProt O95140) | -0.005 | 0.045 | -0.012 | 0.02 | -0.024 | -0.066 | 0.041 | 0.058 | -0.006 | -0.026 | 0.04 | -0.112 | 0.016 | 0 | -0.043 | -0.438 (active) | 0.01 | -0.006 | 0.027 | -0.058
